Structures can show the parent of a compound that is named as a salt. ± gives the standard deviation of the averaged measurements.

The assay concerns Toxoplasma gondii RH (in HFF). Put plainly: parasite growth relative to the screen mean (all compounds = 100%); higher = less inhibition of parasite growth. Conditions: 5 µM; 72 h; oxygen 21 %. Summed up: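 Confluent human foreskin fibroblasts in 96-well plates received library compounds by pin transfer at 5 µM final, taken from 10 mM DMSO stocks. Within 2 h the cells were infected with RH β-Gal–GFP Toxoplasma at MOI 1:5 and cultured 72 h at 21% O2. A CPRG β-Gal assay read against in-plate standard curves gave parasite number, and growth is stated relative to the screen mean, where all compounds = 100%, averaged across two screens.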
`CC(CN)CC(=O)O` (stereo not given) [3-Methyl-GABA] had a parasite growth of 119 ± 4.7%.

In turn, `CN1CCN(c2ccc3ccccc3n2)CC1` [N-Methylquipazine dimaleate] had a parasite growth of 111 ± 14%.

In turn, `CC(=O)NCCc1c[nH]c2ccccc12` [N-Acetyltryptamine] registered a parasite growth of 146 ± 7.5%.

`C=CCN1CC[C@]23c4c5ccc(O)c4O[C@H]2/C(=N/NC(=O)c2ccccc2)CC[C@@]3(O)[C@H]1C5` [Naloxone benzoylhydrazone] gave a parasite growth of 108 ± 34%.

With `Cc1nc(N)sc1CCN` [Amthamine dihydrobromide], the parasite growth was determined as 94 ± 4.8%.

As to `COc1cc2c(cc1OC)C1CC(=O)C(CC(C)C)CN1CC2` (stereo not given) [Tetrabenazine], the parasite growth turned out to be 132 ± 1.5%.

In turn, `CC(C)[C@@]1(NC(=O)[C@@H]2C[C@@H]3c4cccc5[nH]cc(c45)C[C@H]3N(C)C2)O[C@@]2(O)[C@@H]3CCCN3C(=O)[C@H](Cc3ccccc3)N2C1=O` [Dihydroergocristine mesylate] displayed a parasite growth of 8.76 ± 1.6%.

In turn, `c1ccc(C2CNCc3ccccc32)cc1` (stereo not given) [4-Phenyl-1,2,3,4-tetrahydroisoquinoline hydrochloride] came in with a parasite growth of 98.2 ± 12%.

Compound `CC(C(=O)OC1CC2CCC(C1)N2C)c1ccc(Br)cc1` (stereo not given) [PG-9 maleate] had a parasite growth of 101 ± 1.4%.

`CCCN(C/C=C/I)C1CCc2ccc(O)cc2C1` (stereo not given) [7-Hydroxy-PIPAT maleate] registered a parasite growth of 181 ± 37%.

`c1ccc2c(c1)[I+]c1ccccc1-2` [Diphenyleneiodonium chloride]: the parasite growth is below 0%.

`C[C@H](Cc1ccc(OCC(=O)O)cc1)NC[C@H](O)c1cccc(Cl)c1`: the parasite growth worked out at 90.6 ± 30%.

Turning to `CCCN(CCC)C1CCc2ccc(O)cc2C1` (stereo not given) [7-Hydroxy-DPAT hydrobromide], the parasite growth was determined as 67.2 ± 33%.

`NC(N)=Nc1ccc2[nH]c3c(c2c1)C[C@@]1(O)[C@H]2Cc4ccc(O)c5c4[C@@]1(CCN2CC1CC1)[C@H]3O5` [GNTI dihydrochloride] showed a parasite growth of 124 ± 2.5%.

`C[C@@H]1O[C@@H](O[C@H]2C[C@@H](O)[C@]3(CO)[C@H]4[C@H](O)C[C@]5(C)[C@@H](C6=CC(=O)OC6)CC[C@]5(O)[C@@H]4CC[C@]3(O)C2)[C@H](O)[C@H](O)[C@H]1O` [Ouabain] showed a parasite growth of 52.8 ± 8.2%.

Take `C[N+](C)(C)CC#CCN1CCCC1=O` [Oxotremorine M]: the parasite growth was determined as 172 ± 41%.

Take `CN1C[C@H](C(=O)N[C@]2(C)O[C@@]3(O)[C@@H]4CCCN4C(=O)[C@H](Cc4ccccc4)N3C2=O)C[C@@H]2c3cccc4[nH]cc(c34)C[C@H]21` [Dihydroergotamine mesylate]: the parasite growth is 39.27 ± 0.23%.

Compound `CN1c2ccccc2C(NCCCCCCC(=O)O)c2ccc(Cl)cc2S1(=O)=O` (stereo not given) [Tianeptine] had a parasite growth of 98.7 ± 16%.

Take `CCCN(CCC)C1Cc2cc(OC)c(OC)cc2C1`: the parasite growth amounted to 123 ± 7.5%.

`N=C(N)NN` [Aminoguanidine hydrochloride] displayed a parasite growth of 124 ± 28%.

As for `CN(C)c1ccc(/C=C2\CCCN=C2c2cccnc2)cc1` [DMAB-anabaseine dihydrochloride], the parasite growth amounted to 97.4 ± 15%.

For `CN1C(=O)CCS(=O)(=O)C1c1ccc(Cl)cc1` (stereo not given) [Chlormezanone], the parasite growth came out at 145 ± 22%.

The compound `CCCCC/C=C\C/C=C\C/C=C\C/C=C\CCCC(=O)Nc1ccc(O)cc1` returned a parasite growth of 31.3 ± 14%.

As to `O[C@H]1[C@H](O)[C@@H](O)CN2CC[C@H](O)[C@H]12` [Castanospermine], the parasite growth worked out at 150 ± 7.6%.

On to `O=C(O)C1=CCCN(CCOC(c2ccc(C(F)(F)F)cc2)c2ccc(C(F)(F)F)cc2)C1` [CI 966 hydrochloride], for which the parasite growth came to 137 ± 5.2%.

`S=C(NC1CCCCC1)N1CCC(c2cnc[nH]2)CC1` [Thioperamide] gave a parasite growth of 124 ± 20%.

The compound `N[C@@]1(C(=O)O)CC[C@@H](C(=O)O)C1` yielded a parasite growth of 111 ± 27%.

For the compound `Cc1ccc2c(c1)C1(CCN(CCc3nc(-c4ccccc4)oc3C)CC1)OC(=O)N2`, the parasite growth was 96.7 ± 3.8%.

In turn, `CC1=NN=C(c2ccc(N)cc2)c2cc3c(cc2C1)OCO3` yielded a parasite growth of 47.2 ± 4.7%.

Take `Cc1cc(C)cc(C(=O)OC2C[C@H]3CC[C@@H](C2)N3C)c1` (stereo not given in full) [Tropanyl-3,5-dimethylbenzoate]: the parasite growth was found to be 97.3 ± 3.6%.

The compound `Cc1cccc(C(C)c2c[nH]cn2)c1C` (stereo not given) [Medetomidine hydrochloride] yielded a parasite growth of 24.7 ± 22%.

Consider `NC(=S)N/N=C/c1coc2ccccc2c1=O.[Cl][Cu][Cl]`, for which the parasite growth is 37.1 ± 24%.

In turn, `CC(N)Cc1c[nH]c2ccc(O)cc12` (stereo not drawn) [α-Methyl-5-hydroxytryptamine maleate] yielded a parasite growth of 144 ± 31%.

`Cc1[nH]c2ccc(O)cc2c1CCN` [2-Methyl-5-hydroxytryptamine hydrochloride]: the parasite growth was 139 ± 37%.

Compound `CC(=O)N(C)c1cccc(-c2ccnc3c(C(=O)c4cccs4)cnn23)c1` [Indiplon] gave a parasite growth of 79.5 ± 17%.
